Assay results from the supplement of paper PMC6555819.

Test system: LXRb homodimer (NR concentration 270 nM)
Assay: PBM binding z-score (relative to random genomic background probes); higher = stronger binding; sequences stand for … in GC…GCGATTGACAGCGTAGAATGAAGG
Method in brief: (§1)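 Ligand-free nuclear receptor dimers were bound for 1 h to custom Agilent 4×180K protein-binding microarrays. Detection used antibodies against each partner (one per run). Binding z-scores rest on regression-normalized fluorescence, with random background probes as the reference.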

Sequence | PBM binding z-score
CTACCAAGGTGAACAAGGTCGTTGACTACTATTC | -0.0485
GCTAGCTGGTCAGTAAAAGGTCACACACCGGTCG | 0.195
AGTCAAAGTTCACTAGGTAACGTCAGATTCAGCT | 0.994
CTCGAAAGGTAGGTTGAGGTGAGTATACGGATAA | -0.508
TCATATAGGTAAATGCGAGGTGAAAGTCCGATCT | -0.00137
TAGCCTAGGGCATTGGGCCAGTATAGTACGCATC | -0.892
ATCTCTAGGTAAAGTTCAGTAAAAGATCGATAGA | 0.992
CAGCCTAGGTCAGGGCTAGTATAGGAGGAACGTT | -1.36
CAGACTAGGTCAGGGCCAGTATAGGAGGAACGTT | -0.575
CCTCGGAGGACAGAAGGTCAGAGTTGTCCGCTTT | -0.813
CTCGAAAGGTCGGTTGAGGTGAGTATCCGGATAA | 0.0486
ATCGAAAGGTCGAGGTGAGTATAGAGAAAGGGAA | 0.504
AATACAGGGTCATCGTAGGCCAAAGTACGCACAG | 1.6
CGTCCAAGCTCAATGCTAGGTCAGTGAAAGCATT | -0.887
ATCTCTAGGTAAAGATAGTTCAGTGACTGCAAAT | 0.656
TCTATTAGTTGAAGGGCAACCGGCGAGTCCGTTT | 0.229
CTCGAAACGTCGGTTGAGGTGAGTATACGGATAA | -0.3
ACTAGCAGGCCAAGGGACACTCAAGATTAGTCCG | -0.655
TTACCAAGGTTAAGGTCGTTGATCCCTCTGTAGA | -0.123
GCTGCTAGGTCAGGTTGGACAGCTAACGGGTACG | -0.346

Sequence | PBM binding z-score
GCTATTCGTTGAAAGGGCAACCGAATGATTCTCG | -0.0285
CAAACTAGGTCAAAGGTCAATGTCGAGCCAACCA | 2.33
ATATGTAGGTTATCGGGGCATTCAGTTTGCGCAT | 1.81
TCTAGTTGGTCAAATGTCACACACTCGAAATGCG | 0.913
CTACCAAGGTGAACAAGGTCGTTGGTTACTATTC | -0.365
TCTTGTAGGTCAGCAGGTTAAGAAAGCTGGCCAA | 0.418
CGAACTTGGTCAGAACAGGACAGTGAAGGATGAT | -0.663
ACAGACAGGTGAGTGAAGGTAACTGAGCTGGACG | -0.405
TCTATTAGTTGAAGGGCATCCGACGAGTCCGTTT | 0.284
AGTCAAAGTTCATCTAGGTAAAGTAAGATATGCT | 1.97
CCTTACGGGTCAAGGTTACAGCACGGGTGGTACG | -0.186
CAAACTACGTCAAGGTCAAAGTCGGTTTGTGCCA | 1.01
CCTCGGAGGACATCAGGAGGTCAGAGCTGCCAGA | -0.894
AGAACGAGGGCAATGAGTTGGTAGCACGGGTGGC | -0.642
AGTTAAAGTTCAGGACGAGGTAACGTAAAGCACG | 0.474
ACAGACAGGTGAGTGCAGGTAACTCAGCTGGACG | -1.06
TCATATAGGTAAAAGGTGAAAGCCGGTGTGGTAA | -0.0293
GCTGCTTGGTCAGGTTGGTCAGCTAACGGGTACG | -0.187
CCTTACGGGTCACTCCAGGTTAGAGCATCGGAGT | 0.148
CCTACTGGGCCAAAAAGGACATTGATGCCGATAA | -0.727

Test system: PPARa:RXRa (NR concentration 270 nM, RXRa partner concentration 90 nM)
Assay: as above
Method in brief: as §1

Sequence | PBM binding z-score
CTACCAAGGTGAACAAGGTCGTTGACTACTATTC | 2.65
GCTAGCTGGTCAGTAAAAGGTCACACACCGGTCG | 4.21
AGTCAAAGTTCACTAGGTAACGTCAGATTCAGCT | 4.68
CTCGAAAGGTAGGTTGAGGTGAGTATACGGATAA | 0.424
TCATATAGGTAAATGCGAGGTGAAAGTCCGATCT | 2.07
TAGCCTAGGGCATTGGGCCAGTATAGTACGCATC | -0.0901
ATCTCTAGGTAAAGTTCAGTAAAAGATCGATAGA | 2.18
CAGCCTAGGTCAGGGCTAGTATAGGAGGAACGTT | 1.99
CAGACTAGGTCAGGGCCAGTATAGGAGGAACGTT | 2.57
CCTCGGAGGACAGAAGGTCAGAGTTGTCCGCTTT | 1.88
CTCGAAAGGTCGGTTGAGGTGAGTATCCGGATAA | 2.71
ATCGAAAGGTCGAGGTGAGTATAGAGAAAGGGAA | 4.79
AATACAGGGTCATCGTAGGCCAAAGTACGCACAG | 6.04
CGTCCAAGCTCAATGCTAGGTCAGTGAAAGCATT | 0.167
ATCTCTAGGTAAAGATAGTTCAGTGACTGCAAAT | 0.677
TCTATTAGTTGAAGGGCAACCGGCGAGTCCGTTT | 0.966
CTCGAAACGTCGGTTGAGGTGAGTATACGGATAA | -0.163
ACTAGCAGGCCAAGGGACACTCAAGATTAGTCCG | -0.248
TTACCAAGGTTAAGGTCGTTGATCCCTCTGTAGA | 3.38
GCTGCTAGGTCAGGTTGGACAGCTAACGGGTACG | 1.2

Sequence | PBM binding z-score
GCTATTCGTTGAAAGGGCAACCGAATGATTCTCG | 1.61
CAAACTAGGTCAAAGGTCAATGTCGAGCCAACCA | 7.33
ATATGTAGGTTATCGGGGCATTCAGTTTGCGCAT | 3.95
TCTAGTTGGTCAAATGTCACACACTCGAAATGCG | 2.93
CTACCAAGGTGAACAAGGTCGTTGGTTACTATTC | 2.45
TCTTGTAGGTCAGCAGGTTAAGAAAGCTGGCCAA | 4.35
CGAACTTGGTCAGAACAGGACAGTGAAGGATGAT | -0.129
ACAGACAGGTGAGTGAAGGTAACTGAGCTGGACG | 0.393
TCTATTAGTTGAAGGGCATCCGACGAGTCCGTTT | 0.934
AGTCAAAGTTCATCTAGGTAAAGTAAGATATGCT | 5.14
CCTTACGGGTCAAGGTTACAGCACGGGTGGTACG | 5.24
CAAACTACGTCAAGGTCAAAGTCGGTTTGTGCCA | 4.35
CCTCGGAGGACATCAGGAGGTCAGAGCTGCCAGA | 1.93
AGAACGAGGGCAATGAGTTGGTAGCACGGGTGGC | 1.18
AGTTAAAGTTCAGGACGAGGTAACGTAAAGCACG | 2.83
ACAGACAGGTGAGTGCAGGTAACTCAGCTGGACG | -0.0295
TCATATAGGTAAAAGGTGAAAGCCGGTGTGGTAA | 5.73
GCTGCTTGGTCAGGTTGGTCAGCTAACGGGTACG | -0.407
CCTTACGGGTCACTCCAGGTTAGAGCATCGGAGT | 4.23
CCTACTGGGCCAAAAAGGACATTGATGCCGATAA | -0.00322
